According to publication PMC4336329 (PLoS ONE, 2015):
The whole screen tested about 310,000 compounds, of which about 14,000 (4.5%) showed an effect of 50% or more. The effect is printed as a negative number. The list comes from a sample in which strong results are over-represented; it also holds similar structures and randomly drawn compounds.

biological target: human ether-à-go-go-related gene (hERG) potassium channel (human, UniProt Q12809); assay: primary screen, population patch clamp on CHO cells stably expressing hERG; higher = less effect of the substance
Sequence (Q12809 whole entry, looked up): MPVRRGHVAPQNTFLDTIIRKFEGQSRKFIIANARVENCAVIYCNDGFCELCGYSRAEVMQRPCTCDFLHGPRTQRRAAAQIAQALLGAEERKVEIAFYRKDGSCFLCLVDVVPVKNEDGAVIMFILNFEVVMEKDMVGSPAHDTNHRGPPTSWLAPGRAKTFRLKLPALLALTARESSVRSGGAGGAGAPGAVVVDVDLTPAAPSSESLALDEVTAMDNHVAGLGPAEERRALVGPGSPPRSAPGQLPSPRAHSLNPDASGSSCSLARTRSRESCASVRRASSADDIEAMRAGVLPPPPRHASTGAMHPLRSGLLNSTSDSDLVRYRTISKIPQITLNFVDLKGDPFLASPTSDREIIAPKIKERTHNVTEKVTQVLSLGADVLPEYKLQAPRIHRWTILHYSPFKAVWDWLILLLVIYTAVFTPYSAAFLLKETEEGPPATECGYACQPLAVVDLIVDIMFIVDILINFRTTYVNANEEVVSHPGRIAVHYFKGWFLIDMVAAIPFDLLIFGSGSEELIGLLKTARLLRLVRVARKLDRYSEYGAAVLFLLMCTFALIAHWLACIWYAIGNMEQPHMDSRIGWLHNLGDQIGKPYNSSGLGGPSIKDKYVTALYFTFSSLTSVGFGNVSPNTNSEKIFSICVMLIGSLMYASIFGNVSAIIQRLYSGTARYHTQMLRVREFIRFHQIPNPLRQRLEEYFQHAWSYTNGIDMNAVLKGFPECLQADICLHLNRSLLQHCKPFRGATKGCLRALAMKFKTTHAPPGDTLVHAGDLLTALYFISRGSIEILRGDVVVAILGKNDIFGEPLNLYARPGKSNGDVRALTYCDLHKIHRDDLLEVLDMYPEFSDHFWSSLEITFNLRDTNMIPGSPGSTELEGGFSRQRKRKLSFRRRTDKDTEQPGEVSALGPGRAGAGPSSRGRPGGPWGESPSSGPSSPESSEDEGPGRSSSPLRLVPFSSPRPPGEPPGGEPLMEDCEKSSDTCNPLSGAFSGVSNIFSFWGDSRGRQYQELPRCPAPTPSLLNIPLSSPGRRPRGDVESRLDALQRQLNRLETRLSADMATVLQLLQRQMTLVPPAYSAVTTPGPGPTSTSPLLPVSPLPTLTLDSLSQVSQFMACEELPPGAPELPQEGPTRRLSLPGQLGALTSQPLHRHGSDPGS
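Also: peak tail current of the secondary pulse compared with the same well before compound.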

Row | Compound | hERG current change (%, negative = inhibition) at 10uM [%]
1 | CCOc1ccc(CNn2nnnc2N)cc1 | -6.35
2 | Cc1cc(N2CCN(S(=O)(=O)c3ccccc3)CC2)c2ccccc2n1 | -73.3
3 | CCN(C(=O)CSc1nc2cc(Cl)ccc2c(=O)n1Cc1ccco1)C1CCS(=O)(=O)C1 (stereo not drawn) | -74.7
4 | COc1ccc(OC)c(Nc2ncnc3ccccc23)c1.Cl | -18.6
5 | CCCOC(=O)c1ccc(Oc2c(-c3ccc(O)cc3O)n[nH]c2C)cc1 | -2.68
6 | Cc1nnc(SCC(=O)NNC(=O)CC#N)[nH]c1=O | -7.01
7 | CCCCN(C)C1CCN(C(=S)Nc2cccc(OC)c2)CC1 | -19.9
8 | CC1=CC(=O)C(C(C)C)=C/C1=N/OC(=O)c1cccc([N+](=O)[O-])c1 | 7.36
9 | O=C(COC(=O)c1ccc(Br)o1)Nc1ncc([N+](=O)[O-])s1 | 10.6
10 | CCn1cc(C(=O)NCCCN2CCC(C)CC2)c(=O)c2cc(S(=O)(=O)N3CCCC3)ccc21 | -7.61
11 | Cc1ccc(NS(=O)(=O)c2ccc3c(c2)c(=O)n(C)c(=O)n3C)cc1F | -15.5
12 | Cc1nc2ncnn2c(Nc2ccc3c(c2)OCCO3)c1C | 0.223
13 | CSc1nc(SCC(=O)NCc2ccco2)c2c3c(sc2n1)CN(C)CC3 | -0.986
14 | O=C(NC(=S)N1CCCC1)c1cccc([N+](=O)[O-])c1 | 19.9
15 | O=C(c1cccc(C(F)(F)F)c1)C1CCCN(Cc2ccc(OCCO)cc2)C1 (stereo not drawn) | -69.8
16 | COc1cccc(C2CC(c3ccc(Br)cc3)=NN2C(=O)c2ccncc2)c1OC (stereo not drawn) | -29.7
17 | O=C(CCCN1C(=O)c2ccccc2C1=O)NCCCn1ccnc1 | 13.4
18 | O=C(Nc1ccc2c(c1)OCO2)C1CCN(C(=O)c2ccc(Cl)cc2)CC1 | -73.5
19 | CCOc1ccc(N2C(=O)CC(NCCc3ccncc3)C2=O)cc1 (stereo not drawn) | -5.67
20 | CN(C)c1ccc(/C=C(\C#N)c2ccccn2)cc1 | -6.97
21 | COc1cc(NC(=O)COC(=O)c2ccccc2SCC(=O)N2CCCC2)cc(OC)c1 | -25.7
22 | COc1cc2ccccc2cc1C(=O)N(CCN(C)C)c1nc2c(C)cccc2s1.Cl | 19.2
23 | COc1ccccc1C(CNC(=O)c1ccc(-c2ccccc2Cl)o1)N1CCCC1 (stereo not drawn) | -72.2

Row | Compound | hERG current change (%, negative = inhibition) at 10uM [%]
24 | O=C(/C=C/c1ccccc1)N1CCC(c2ccccc2)C1 (stereo not drawn) | -57.6
25 | COc1cccc(CC(=O)N2CCN(c3ccccc3[N+](=O)[O-])CC2)c1 | -21
26 | Brc1ccc2nc(N3CCCC3)sc2c1 | 13
27 | c1ccc(N2CCN(Cc3ccc4c(c3)OCO4)CC2)nc1 | -8.79
28 | Cc1cc(CNC(=O)C2CCC(=O)N(CCc3ccc(Cl)cc3)C2)no1 (stereo not drawn) | -39.7
29 | Cc1ccccc1C(OCC(O)CN1CCCCC1CCO)c1ccccc1 (stereo not drawn) | -61.6
30 | Cc1cc(N2CCCCC2)nc2ccccc12 | -9.74
31 | COc1ccccc1CN1CC(C(=O)N2CCCCCCC2)CCC1=O (stereo not drawn) | 3.22
32 | O=C(CCN1CCCCO1)N1CCCC(Nc2ccc(F)cc2)C1 (stereo not drawn) | 12.7
33 | O=S1(=O)CCN(Cc2ccc(Cl)c(Cl)c2)CC1 | 6.46
34 | CCOc1cc(NC(=S)NCC(C)C)c(OCC)cc1NC(=O)c1cccs1 | 13.2
35 | O=C(Nc1cccc(NC(=O)C2CC2)n1)C1CC1 | -6.67
36 | Cc1ccc2sc(N(CCCN(C)C)C(=O)c3ccc(S(=O)(=O)N(C)C4CCCCC4)cc3)nc2c1C.Cl | -8.13
37 | CC(=O)Nc1ccc(C(=O)CN2C(=O)NC3(CCOc4ccccc43)C2=O)c(F)c1 (stereo not drawn) | -20.5
38 | Fc1ccccc1CNc1ccc(Cl)cc1 | -8.14
39 | Cc1cc(NCCCn2ccnc2)n2nc(C)c(-c3ccc(Cl)cc3)c2n1 | -71.8
40 | O=C(Nc1ccc(C(F)(F)F)cc1)N1CCN(c2ccnc3cc(Cl)ccc23)CC1 | -62.2
41 | Cc1ccc(-c2noc(CN(C(=O)CCCN3C(=O)c4ccccc4C3=O)C(C)C)n2)cc1 | -39.7
42 | O=S1(=O)CC2SC(=S)N(c3ccccc3)C2C1 (stereo not drawn) | 7.98
43 | O=C(NCc1ccc(-c2nc3ccccc3s2)cc1)c1cc2ccccc2o1 | -1.71
44 | COc1cccc(OCC(O)CN2CCN(C(c3ccccc3)c3ccccc3)CC2)c1.Cl (stereo not drawn) | -43.6
45 | COC(=O)C(NC(=O)c1ccc(Cl)cc1)(Nc1nc(C)cs1)C(F)(F)F (stereo not drawn) | -8.63
